Source: PubChem BioAssay (NCATS)
Results filed as inconclusive are left out. Calls of active or inactive are those of the source. Unless noted, the call rests on the fitted dose curve; in most records, active means well fitted curve in the direction sought with a large enough effect; inconclusive means small, poorly fitted or top-dose-only effect, or another doubt; inactive means no such curve, though single readings can be large; an effect the other way counts as inactive or inconclusive.

Tests used:
[1] = qHTS for Inhibitors of the Functional Ribonucleoprotein Complex (vRNP) of Lassa (LASV) Arenavirus: LASV Primary Screen - GLuc reporter signal (AID 1347082; calls by dose curve; tested in HEK293 reporter line; further: series mostly up to about 57 µM; nearly all actives have a fitted effect of over 60% in size)
[2] = qHTS for Inhibitors of the Functional Ribonucleoprotein Complex (vRNP) of Lassa (LASV) Arenavirus: Viability assay - alamar blue signal for LASV Primary Screen (AID 1347083; calls by dose curve; tested in HEK293 reporter line; further: series mostly up to about 57 µM; nearly all actives have a fitted effect of over 80% in size)
[3] = qHTS for Inhibitors of the Functional Ribonucleoprotein Complex (vRNP) of Lymphocytic Choriomeningitis Arenaviruses (LCMV): Viability assay - alamar blue signal for LCMV Primary Screen (AID 1347085; calls by dose curve; tested in HEK293 reporter line; further: series mostly up to about 57 µM; nearly all actives have a fitted effect of over 80% in size)
[4] = molecular target: Nucleoprotein (Lymphocytic choriomeningitis virus (strain Armstrong)) (UniProt P09992); assay: qHTS for Inhibitors of the Functional Ribonucleoprotein Complex (vRNP) of Lymphocytic Choriomeningitis Arenaviruses (LCMV): LCMV Primary Screen - GLuc reporter signal (AID 1347086; calls by dose curve; further: series mostly up to about 57 µM; nearly all actives have a fitted effect of over 70% in size)
Nucleoprotein (Lymphocytic choriomeningitis virus (strain Armstrong)), sequence (P09992 whole entry, looked up): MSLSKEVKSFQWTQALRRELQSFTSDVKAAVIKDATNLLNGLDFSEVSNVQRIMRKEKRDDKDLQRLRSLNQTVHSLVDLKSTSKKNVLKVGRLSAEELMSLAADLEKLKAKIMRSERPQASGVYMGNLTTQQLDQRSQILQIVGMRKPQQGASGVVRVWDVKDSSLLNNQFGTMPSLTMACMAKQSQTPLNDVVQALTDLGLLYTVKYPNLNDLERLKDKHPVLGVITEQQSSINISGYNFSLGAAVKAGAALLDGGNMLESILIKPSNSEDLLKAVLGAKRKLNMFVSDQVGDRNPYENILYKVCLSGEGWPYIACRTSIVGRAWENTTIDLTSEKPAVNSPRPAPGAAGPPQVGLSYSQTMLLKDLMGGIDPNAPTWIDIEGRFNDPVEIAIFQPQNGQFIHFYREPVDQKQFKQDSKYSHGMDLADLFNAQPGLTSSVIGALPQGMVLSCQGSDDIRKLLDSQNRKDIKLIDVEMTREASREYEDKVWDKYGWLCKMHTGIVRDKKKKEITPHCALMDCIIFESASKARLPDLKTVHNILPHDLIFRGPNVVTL

[5] = qHTS of pediatric cancer cell lines to identify multiple opportunities for drug repurposing: Primary screen for TC32 cells (AID 1347089); further: nearly all actives have a fitted effect of over 60% in size
Outline: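 TC32 cells, 500-1,000/well in growth medium, compound-treated 48 h at 37 °C; viability from CellTiter-Glo luminescence. Primary screen: MIPE 11-point (0.78 nM–46 µM final), NPC 8-point (0.59 nM–46 µM final); confirmatory at 11-point dilutions.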

[6] = qHTS of pediatric cancer cell lines to identify multiple opportunities for drug repurposing: Primary screen for DAOY cells (AID 1347090); further: series mostly up to about 46 µM; nearly all actives have a fitted effect of over 55% in size
Outline: (§1)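 Eight- or eleven-point concentration series, 48 h treatment at 37 degrees C in growth media; readout CellTiter-Glo luminescence. Potency and efficacy were taken from the concentration-response curves.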

[7] = qHTS of pediatric cancer cell lines to identify multiple opportunities for drug repurposing: Primary screen for SJ-GBM2 cells (AID 1347091)
Outline: as §1

[8] = qHTS of pediatric cancer cell lines to identify multiple opportunities for drug repurposing: Primary screen for A673 cells (AID 1347092); further: nearly all actives have a fitted effect of over 45% in size
Outline: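 A673 cells (500-1,000 cells/well) were treated 48 hours at 37 degrees C with compounds at 11-point (0.78 nM to 46 µM) or 8-point (0.59 nM to 46 µM) dilutions. Viability read by CellTiter-Glo luminescence; concentration-response curves fitted.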

[9] = qHTS of pediatric cancer cell lines to identify multiple opportunities for drug repurposing: Primary screen for BT-37 cells (AID 1347094); further: series mostly up to about 57 µM
Outline: (§2)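 Plated cells (500-1,000 per well, growth media) were allowed to settle for 5 hours, treated with compound dilutions for 48 hours, then lysed with CellTiter-Glo for 15 min at room temperature before luminescence reading.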

[10] = qHTS of pediatric cancer cell lines to identify multiple opportunities for drug repurposing: Primary screen for NB-EBc1 cells (AID 1347095)
Outline: as §2

[11] = qHTS of pediatric cancer cell lines to identify multiple opportunities for drug repurposing: Primary screen for Saos-2 cells (AID 1347097); further: nearly all actives have a fitted effect of over 40% in size
Outline: as §2

[12] = qHTS of pediatric cancer cell lines to identify multiple opportunities for drug repurposing: Primary screen for NB1643 cells (AID 1347099); further: nearly all actives have a fitted effect of over 50% in size
Outline: as §2

[13] = qHTS of pediatric cancer cell lines to identify multiple opportunities for drug repurposing: Primary screen for U-2 OS cells (AID 1347096); further: nearly all actives have a fitted effect of over 50% in size
Outline: (§3)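 Cells (500-1,000/well) in growth media were settled 5 h at 37 degrees C, then given compounds for 48 h. Viability was read as CellTiter-Glo luminescence. Primary runs used MIPE at 11 points (0.78 nM-46 µM) and NPC at 8 points (0.59 nM-46 µM); follow-ups used 11 points.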

[14] = qHTS of pediatric cancer cell lines to identify multiple opportunities for drug repurposing: Primary screen for LAN-5 cells (AID 1347100)
Outline: as §3

[15] = qHTS of pediatric cancer cell lines to identify multiple opportunities for drug repurposing: Primary screen for SK-N-MC cells (AID 1347093); further: series mostly up to about 46 µM
Outline: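 Metabolically active cells were quantified by ATP-dependent luminescence (CellTiter-Glo, 15 min at room temperature) following 48 h treatment. Cells had been plated at 500-1,000 per well and settled for 5 h beforehand.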

[16] = qHTS of pediatric cancer cell lines to identify multiple opportunities for drug repurposing: Primary screen for SK-N-SH cells (AID 1347098);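 further: DMSO served as neutral control and bortezomib at 2.3 µM as positive control; nearly all actives have a fitted effect of over 65% in size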
Outline: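 Cells (500-1,000/well) rested 5 h, then received compounds for 48 h; metabolically active cells were measured by CellTiter-Glo luminescence. Final concentrations spanned up to 46 µM (MIPE, 11-point) or 0.59 nM-46 µM (NPC, 8-point) in primary screens, 11-point in follow-ups.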

Measured: Potency

CCC(=O)O[C@H]1CC[C@H]2[C@@H]3CCC4=CC(=O)CC[C@]4(C)[C@H]3CC[C@]12C
not listed: [13] | [14] | [15] | [16]
inactive: all other assays above

CN1CCC(N(Cc2ccccc2)c2ccccc2)CC1
not listed: [15] | [16]
inactive: all other assays above

COP(=O)(OC)OC=C(Cl)Cl
not listed: [8]
inactive: all other assays above

CN1C(=O)CN=C(c2ccccc2)c2cc(Cl)ccc21
not listed: [8] | [12] | [13]
inactive: all other assays above

CNC(C)Cc1ccccc1OC (stereo not drawn)
not listed: [11] | [15]
inactive: all other assays above

O=C(CBr)Nc1ccc(Cl)cc1C(=O)c1ccccc1F
not listed: [8] | [16]
inactive: all other assays above

COc1cc(CC(C)N)cc2c1OCO2 (stereo not drawn)
not listed: [8]
inactive: all other assays above

C[N+]1(C)[C@@H]2CC[C@H]1CC(OC(=O)C(CO)c1ccccc1)C2 (stereo partly drawn)
not listed: [15] | [16]
inactive: all other assays above

CC(CC(C(N)=O)(c1ccccc1)c1ccccc1)N(C)C (stereo not drawn)
not listed: [8]
inactive: all other assays above

NC1(c2ccccc2)CCCCC1
not listed: [8] | [15]
inactive: all other assays above

Cc1ccc(N=CN(C)C=Nc2ccc(C)cc2C)c(C)c1
not listed: [13]
inactive: all other assays above

O=c1[nH]c2cc(Cl)ccc2n1C1CCNCC1
not listed: [8]
inactive: all other assays above

Cc1nc2ccccc2c(=O)n1-c1ccccc1Cl
not listed: [11] | [13] | [16]
inactive: all other assays above

NC(=O)OCCCc1ccccc1
not listed: [8] | [13]
inactive: all other assays above

c1ccc2nc(N3CCNCC3)ccc2c1
not listed: [8] | [15] | [16]
inactive: all other assays above

CCN(CC)C(C)C(=O)c1ccccc1 (stereo not drawn)
not listed: [8] | [13]
inactive: all other assays above

COc1ccc(CN2CCNCC2)c(OC)c1OC
not listed: [13]
inactive: all other assays above

Cc1nnc2n1-c1sc(CCC(=O)N3CCOCC3)cc1C(c1ccccc1Cl)=NC2
not listed: [8] | [13]
inactive: all other assays above
